# Results: paper PMC4552634, “A New Set of Chemical Starting Points with Plasmodium falciparum Transmission-Blocking Potential for Antimalarial Drug Discovery” (PLoS ONE, 2015)
# The campaign covered roughly 13,000 compounds. About 3,200 (25%) showed an effect of 50% or more. This is one part of the list.
# Test system: P. falciparum stage V gametocytes
# Set-up: BacTiter-Glo ATP luminescence viability of purified stage V gametocytes in 384-well plates, per cent inhibition versus DMSO
# Details: 48 h, 5 µM; inhibitor
row,SMILES,% Inhibition
1,O=C(/C=C/c1ccc(Cl)c(Cl)c1)N1CCC(CN2CCC(c3c[nH]c4ccncc34)CC2)CC1 [TCMDC-140074],108.3%
2,CN1CCc2cc(CN3CC4(C)CC3CC(C)(C)C4)c(O)cc2C(c2ccccc2)C1 (stereo not drawn) [TCMDC-131903],-50.67%
3,CNCCCCCCc1ccc(CC(C)NCC(O)c2cccc(Cl)c2)cc1 (stereo not drawn) [TCMDC-131495],95.63%
4,CN1CCN(c2ccc(Nc3ccnc4ccc(-c5ccccc5)cc34)cc2)CC1 [TCMDC-123917],-37.23%
5,Cc1cc(NC(=O)CCCN2CCN(c3cccc(Cl)c3Cl)CC2)ccc1N1CCN(C(C)C)CC1 [TCMDC-136696],-18.49%
6,Cc1cc(N[C@@H](CC(C)C)C(=O)NCCc2ccccc2)nc(NCC2CCCCC2)n1 [TCMDC-134920],-75.82%
7,CN(C(=O)Nc1ccc(F)cc1)C1CCN(CCCCCNC(=O)/C=C/c2ccc(Cl)c(Cl)c2)CC1 [TCMDC-139492],-6.373%
8,Cc1cccc2nc(-c3ccc(-c4ccc(NC(=O)CN5CCN(C)CC5)cc4)s3)[nH]c12 [TCMDC-136987],-6.57%
9,COc1ccc(C2CC(c3cccs3)=NN2C(=O)COc2cccc3c2CCCC3O)cc1OC (stereo not drawn) [TCMDC-125033],11.22%
10,COc1ccc(-n2nc(C)c3c2NC(=O)CC3c2ccccc2OCc2ccccc2F)cc1 (stereo not drawn) [TCMDC-124907],2.012%
11,C=CCOc1ccccc1CNCC(O)c1cc(Br)cs1 (stereo not drawn) [TCMDC-140498],-6.926%
12,COc1ccc2ncc(F)c(NC(=O)C3CCC(NCc4cc5c(F)cccc5[nH]4)CC3)c2n1 (stereo not drawn) [TCMDC-136354],-14.12%
13,COc1ccc(CCn2c(=N)c(C(=O)NCc3cccnc3)cc3c(=O)n4cccc(C)c4nc32)cc1 [TCMDC-124470],92%
14,Oc1ccccc1CN1CCCC(COC(c2ccc(F)cc2)c2ccc(F)cc2)C1 (stereo not drawn) [TCMDC-136037],28.2%
15,CN(C)c1cc(NC(=O)Nc2ccccc2)c2ccccc2n1 [TCMDC-123521],30.25%
16,Cc1[nH]c(C)c(-c2ccc(OCCSc3ccncc3)cc2)c(=O)c1Br [TCMDC-135220],64.24%
17,CN1CCN(c2ccnc3ccc(NC(=O)Nc4cccc5c(-c6ccncc6)cccc45)cc23)CC1 [TCMDC-139252],-0.3523%
18,O=C(/C=C/c1ccc(Cl)c(Cl)c1)NCCCCCN1CCC(NC(=O)Nc2ccc(Cl)cc2Cl)CC1 [TCMDC-135729],-21.32%

row,SMILES,% Inhibition
1,COc1ccc(NC(=O)[C@H](Cc2ccccc2)Nc2cc(C)nc(NCCc3ccccn3)n2)cc1 [TCMDC-134746],109.1%
2,COC(=O)C(C)(C)Cc1c(SC(C)(C)C)c2cc(C(C)C)ccc2n1Cc1ccc(Cl)cc1 [TCMDC-131973],5.735%
3,COc1cc2nc(NCCc3ccccc3)nc(NCc3nccs3)c2cc1OC [TCMDC-135436],24.41%
4,Cn1c(NC(=O)c2ccc(CNC(=O)c3ccc(O)c(-c4ccc(Cl)c(Cl)c4)c3)cc2)nc2ccccc21 [TCMDC-140881],-6.168%
5,Cc1cc(NC(=O)NCCN2CCC(NS(=O)(=O)c3ccccc3Cl)C2)c2ccccc2n1 (stereo not drawn) [TCMDC-136142],-23.32%
6,CCN(CC)CCCCNc1cc(-c2[nH]c(-c3c(Cl)cccc3Cl)nc2-c2ccc3cc(OC)ccc3c2)ccn1 [TCMDC-141249],85.02%
7,CC(C)(C)c1ccc(CNC(=O)c2ccc(-c3nc4ccc(Cl)cc4[nH]3)cc2)cc1 [TCMDC-140442],5.243%
8,COc1cc(CCNc2nc(NCc3ccccc3-c3ccccc3)nc(N3CCC(N)CC3)n2)ccc1O [TCMDC-133443],10.19%
9,COc1cccc2c(O)c(CNC3CCCCC3)ccc12 [TCMDC-137595],11.64%
10,CC(CN(C)C)C(=O)Nc1cccc(-c2ccc(-c3nc4ccccc4[nH]3)s2)c1 (stereo not drawn) [TCMDC-137102],-38.48%
11,CNC(=O)c1ccc(/C=C/C(=O)N2CCc3ccc(-c4ccccc4)cc3C2c2cccc(C(F)(F)F)c2)cc1 (stereo not drawn) [TCMDC-138253],-22.09%
12,CCc1ccc(Cc2cnc3nc(N)nc(N)c3c2C)cc1 [TCMDC-137686],14.74%
13,Cc1noc(C)c1C(=O)N1CCCC(c2[nH]c3c(C)cccc3c2-c2ccncc2)C1 (stereo not drawn) [TCMDC-125361],56.42%
14,CC(=O)Nc1ccc(S(=O)(=O)N2CCN(c3nc(NC4CCCC4)c4ccccc4n3)CC2)cc1 [TCMDC-123869],2.309%
15,CN1CCN(CCCNCc2cccc(Nc3nccc(Nc4ccc(Oc5ccccc5)cc4)n3)c2)CC1 [TCMDC-138616],109.5%
16,CC(=O)N(C)c1cccc(C(=O)Nc2cccc(-c3cccc(-c4nc5ccc(C(F)(F)F)cc5[nH]4)c3)c2)c1 [TCMDC-137069],42.31%
17,CS(=O)(=O)c1ccc(-c2cnc(N)c(-c3cccc(CO)c3)c2)cc1 [TCMDC-133352],33.58%
18,CCN(CCCN1CCCCC1)c1cc(C)nc(Nc2ccc(F)c(C(F)(F)F)c2)n1 [TCMDC-132433],31.89%
